KDM5B inh = Primary screen for KDM5B Histone Demethylases FDH-coupled qHTS | Potency, µM (highest dose often 57.7 µM), hits mostly inhibitors | AID 1347165, 2019 | KDM5B demethylase, FDH-coupled NADH fluorescence (FDH is formaldehyde dehydrogenase) | 2.6% of 220,000 active; active means well fitted inhibition curve with a large enough effect; further: 0% is about no effect; nearly all actives have a fitted effect of over 70% in size
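qHTS format, multiple compound concentrations. Buffer 50 mM HEPES pH 7.5/0.01% Tween-20; 200 nM KDM5BΔAP final; 10 min compound preincubation; substrate-mix levels 12.5 µM peptide, 25 µM α-KG, 0.25 mM NAD⁺; 30 min RT; ΔRFU.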
The depositor's hits bear a star; i = inactive. This is one part of a sample in which hits are shown more often than they occur. Potency means the concentration at half of the fitted maximal effect.

SMILES	KDM5B inh
Cc1cc(C)c(OCC(=O)Nc2nonc2-c2ccc(Cl)cc2)c(C)c1	i
CCCCc1ccc(NC(=O)Cn2ccn3nc(-c4ccccc4)c(CO)c3c2=O)cc1	25µM*
COC[C@@H]1CN(Cc2cccc(OC)c2OC)C[C@H]1C(=O)NC1CC1	i
Cc1nc2nc(NCc3cc(F)cc(F)c3)[nH]n2c(=O)c1CCO	i
CC1=C[C@@H](CNC(=O)COc2ccccc2)[C@H](C(C)C)C[C@H]1CC(=O)N1CCN(C)CC1	i
COc1cc(C2CC(=O)Nc3c(-c4cccc(F)c4)nsc32)cc2c1OCO2 (stereo not given)	i
COC(=O)N1CCc2nc(C)nc(-c3ccc(Cl)cc3)c2CC1	i
CCOc1nccnc1NC1CCN(C(=O)c2cccn2C)CC1	28µM*
CC1(COc2cccnc2)COc2ccc(C(=O)NCCc3ccccc3)cc2N1 (stereo not given)	35µM*
COc1ccc(NC(=O)Cn2nnc(C(=O)NCc3ccc4c(c3)OCO4)c2N)cc1	i
CC1(C(=O)Nc2ccncc2)CCCc2cnc(Nc3ccccc3)nc21 (stereo not given)	i
O=C(CCC1CCCC1)NCc1nnc2cc(-c3nc(C4CC4)no3)ccn12	11µM*
CC(C)(C)C(=O)/C=c1/[nH]c(=O)/c(=C/c2ccc(OC(F)F)cc2)s1	i
CN(C)C[C@@H]1CN(c2ncccn2)C[C@H]1NC(=O)COc1ccc(Cl)cc1	28µM*
O=C1NC2(CCN(CC3CCCC3)CC2)COc2ccccc21	i
CN1CCN([C@H]2[C@@H]3OC[C@@H](O3)[C@@H](NCc3ccc(-c4ccccc4)cc3)[C@@H]2O)CC1	i
CCc1ccc(C(=O)N2CCC(Cc3nc(-c4ccc(OC)cc4)no3)CC2)cc1	i
Cc1noc2c(NCCN3CCOCC3)cc(-c3ccccc3)nc12	i
Cc1cc(C)c(CNC(=O)c2nc(-c3ccccc3)cc3c2ccn3C(C)C)c(=O)[nH]1	i
Cc1ccc(-c2noc(CN3CCCC3c3cccn3C)n2)cc1 (stereo not given)	i
Cc1ccccc1-c1noc(-c2ccc(Br)cc2)n1	i
CCc1ccc(-c2cc(C(F)(F)F)n3nc(C(=O)NCc4cnn(C)c4C)cc3n2)s1	i
Cc1ccccc1C(=O)N1CCC(C(=O)NCC(F)(F)F)CC1	i
Fc1cccc(Cl)c1CSc1nnc2c(Cl)cc(C(F)(F)F)cn12	i
COCCn1cnnc1SCc1ccc(Cl)cc1	i
SMILES	KDM5B inh
O=C(c1ccc(Cl)s1)N1CCN(c2ncccn2)CC1	i
COc1ccc(N(Cc2cc(CN3CCOCC3)cs2)S(=O)(=O)c2cc(C)cc(C)c2)cc1	i
O=c1[nH]c(C2CCN(Cc3cccc(-c4cccs4)c3)CC2)nc2ccc(F)cc12	i
COCCOc1ccnc(-c2noc([C@@H]3CCCN3Cc3cccc(OC(F)(F)F)c3)n2)c1	i
CC(C)CC(=O)N1CCCCCCNC(=O)[C@@H]2CCCC[C@@H]21	i
Cc1ccc(-c2ccc3nnc(CNC(=O)C4(c5ccccc5)CC4)n3n2)cc1	28µM*
Cc1nn2c(c1-c1cccnc1N1CCOCC1)N(C(=O)c1ccc(Oc3ccccc3)cc1)CCC2	i
COc1cc(C#N)ccc1OCC(=O)NC(=O)NCc1ccccc1	i
CC(C)c1ccc(C#N)c(N2CC[C@H](N3CCOCC3)[C@H](CCCO)C2)n1	28µM*
Cc1ccc(Cn2cc(-c3ccncc3)cc2C(=O)NCC2CC2)cc1	35µM*
Cc1cnc(NC(=O)c2nn(Cc3ccccc3)c(=O)c3ccccc23)s1	i
CN(C)C[C@@H]1CN(c2ccncn2)C[C@H]1NC(=O)c1cccn1C	i
CC(C)Cc1ccc(C(C)NC(C)C(=O)NC(N)=O)cc1 (stereo not given)	i
CN(C)CCCOCC1(C)COc2ccc(C(=O)N3CCOCC3)cc2N1 (stereo not given)	i
CSCc1noc(CNC(=O)c2ccc(-c3ccccc3Cl)o2)n1	32µM*
CSc1ccc(NC(=O)C2C(C=C(C)C)C2(C)C)cc1 (stereo not given)	i
CN1Cc2nc(-c3ccc4c(c3)OCO4)ccc2OCC1=O	32µM*
COCCNc1nc2cc(C(=O)N[C@@H]3CC[C@@H](N)C3)ccc2n1C	22µM*
O=C1CCN(C(=O)Cc2ccccc2)CCCC(c2nc(-c3cnccn3)no2)CCN1 (stereo not given)	i
COc1ccc(-c2nc(C)nc3c2CCN(Cc2cc(C)on2)CC3)cc1	20µM*
Cc1cc(C)c(NC(=O)CN(C)C(=O)C2CCN(C(=O)c3ccc(Cl)cc3)CC2)c(C)c1	i
CCC(C(=O)NCc1nnc2cc(-c3nc(C4CC4)no3)ccn12)c1ccccc1 (stereo not given)	i
CC(C)CCN1CCC2(CC1)COc1ccccc1C(=O)N2	i
COc1ccc(-c2cc(N3CCN(C(=O)Cc4ccc(C)cc4)CC3)n[nH]2)cc1	i
COc1ccc(-c2nc3cc(NC(=O)COc4ccccc4)ccc3o2)cc1Cl	i
SMILES	KDM5B inh
CN(C)c1ccc(-c2nnnn2[C@H]2CO[C@H]3[C@@H]2OC[C@@H]3NC(=O)NCc2ccccc2)cc1	i
Clc1cccc(Nc2nc3nonc3nc2N2CCCCC2)c1	i
O=C(NCCc1ccccc1)c1ccc2c(c1)OCO2	i
CNC(=O)c1cccnc1N1CCOC(c2ccc3cc(OC)ccc3c2)C1 (stereo not given)	i
CN1CCCC1CCNc1nccc(-c2cnn(-c3ccccc3F)c2)n1 (stereo not given)	28µM*
COc1ccccc1OCCC(=O)OCc1ccc(Cl)cc1	i
Cc1cc(C(=O)NCC2Cn3cccc3C(=O)N2Cc2ccccc2)n(C)n1 (stereo not given)	i
CCCCCCNc1nc2c(c(=O)n(C)c(=O)n2C)n1Cc1cc(OC)ccc1Cl	i
CCOc1cc(CN2CCCCCC2c2ccc(Cl)cc2)ccc1OCC(N)=O (stereo not given)	i
O=C(NC1CCCCC1)c1ccc2c(c1)sc1nc(-c3ccc(F)cc3)cn12	i
COc1ccccc1-c1[nH]nc2ncc(C(=O)Nc3cc(C)nn3C)nc12	i
Cc1onc(-c2c(F)cccc2Cl)c1C(=O)Nc1sc(C)c(C)c1C(N)=O	i
Cc1ccccc1-c1nnn(CC(=O)Nc2ccc(Cl)c(S(=O)(=O)N3CCOCC3)c2)n1	i
CC1CCCN(C(=O)C2CCCN(c3cnc4nccnc4c3)C2)C1 (stereo not given)	i
CNC(=O)c1cc(Br)cn2ccnc12	35µM*
OC(C#CCN1CCC(c2ccccc2)C1)(c1ccccc1)C1CCCCC1 (stereo not given)	i
CCN1CCN(C(=O)c2cccs2)CC1	i
Cc1ccc(CC(=O)N[C@@H]2CN(c3ccncn3)C[C@H]2CN(C)C)cc1	i
O=C(c1cnccn1)N1CC(F)(F)C[C@H]1c1nc(-c2ccccc2)no1	i
Cc1cnc(C(=O)NC(c2ccccc2)c2ccccn2)cn1 (stereo not given)	i
COc1ccccc1-c1c(C)nn2c(SCC(=O)NCc3cccnc3)cc(C)nc12	i
O=C(Nc1ccc(Br)cc1Cl)c1cc(=O)c2ccccc2o1	i
